Screening data (PubChem)
Only some compounds are listed: those with a hit (about 2.8% of all), similar ones and a draw of the others.
Shn3 3UTR inh: inhibitors of Schnurri-3 3'UTR reporter in osteoblasts. Clone20 osteoblast Shn3 3'UTR firefly luciferase, 24 h. inhibition, % at 12.5 µM. 0.52% of 360,000 active. AID 588674;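 active = mean inhibition of at least 75% with every replicate also reaching 75%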;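 note: 0% = median of neutral control wells and 100% = pilot-screen positive control compound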
LMP1 NFkB inh: reduces LMP1-driven NF-kappaB luciferase signal. LMP1-induced NF-kappaB luciferase reporter cells, luminescence. inhibition, % at 12.5 µM. 0.69% of 350,000 active. AID 504558; in the data active = inhibition above about 41%;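 note: 0% = neutral control wells and 100% = reference inhibitor control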
MITF TRPM1 inh: inhibitors of MITF-driven TRPM1 promoter in melanoma cells; SK-MEL-5 TRPM1 promoter luciferase, 24 h; inhibition, % at 12.5 µM; 0.83% of 330,000 active; AID 488899;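 active = mean inhibition across replicates of 60% or more, whatever share of single replicates reaches that level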
PAX8 inh HTS: inhibitors of PAX8 transcriptional activity in RMG-I cells | 1.2% of 360,000 active | inhibition, % at 12.6 µM | RMG-I TPO-luciferase reporter, SteadyGlo, 24 h;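 active = mean replicate inhibition at least 60% with every replicate also reaching 60%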;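 note: luciferase light reporting Pax8 driven TPO promoter activity; plate controls were median of neutral control wells for no effect and mitoxantrone controls for full effect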
HIF-2a block: HIF-2a inhibition; 786-0 RCC cells HIF-2a reporter, luciferase luminescence, overnight; inhibition, % at 18.8 µM; 0.72% of 360,000 active;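 active = inhibition of the luminescence signal of 40% or more relative to plate controls, in a single-dose primary screen at 18.75 µM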
Peg3 prom inh: Peg3 promoter activity inhibition; 1.7% of 360,000 active; inhibition, % at 20 µM; AID 588405; HeLa PEG-Prom luciferase reporter, luminescence, overnight;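 active = inhibition of at least 50% at 20 µM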
The depositor's hits bear a star; . = no result given.

SMILES	Shn3 3UTR inh	LMP1 NFkB inh	MITF TRPM1 inh	PAX8 inh HTS	HIF-2a block	Peg3 prom inh
Cc1ccc(-n2c3nc(=O)[nH]c(=O)c-3cc3cc([N+](=O)[O-])ccc32)cc1C	-10.7	3.4	42.8	7.2	29.2	73.6*
CC(C)(NS(=O)(=O)OCC(Cl)(Cl)Cl)c1ccccc1	-35.7	-7.7	5.6	-39.1	13.4	11.8
COc1ccc(/C=C2/CSC/C(=C/c3ccc(OC)c(OC)c3)C2=O)cc1OC	97.8*	90.0*	99.0*	38.4	91.8*	99.6*
COc1ccc(NC(=S)NNc2ccc([N+](=O)[O-])cc2S(=O)(=O)Nc2ccc(C)cc2C)cc1	25.0	11.9	3.5	12.0	-4.3	52.5*
Cc1ccc(C)c(N2N=C(C(=O)Nc3ccccc3N3CCCC3)CCC2=O)c1	11.8	-1.6	0.6	17.2	14.2	3.9
C[C@H](CO)N1C[C@H](C)[C@H](CN(C)C)OCCCC[C@H](C)Oc2ccc(NC(=O)Nc3ccc(C(F)(F)F)cc3)cc2C1=O	.	.	.	5.5	.	.
CCN1CCS/C1=C/C=C/C1=[N+](CC)CCS1	75.1	28.0	50.9	.	17.5	2.2
Nc1ncnc2c1ncn2C1O[C@H](CO)[C@@H](O)[C@@H]1O (some centres undefined)	-36.0	6.0	6.3	-7.1	14.6	12.2
O=C(NCC1CC1)[C@H]1[C@H](CO)[C@H]2Cn3c(ccc(-c4cccc(F)c4)c3=O)[C@H]2N1CC1CCCC1	.	.	.	20.1	.	.
CCC(=O)N1C[C@@H](C)[C@H](OC)CN(C)C(=O)c2ccc(NC(=O)Nc3ccc(Cl)cc3)cc2OC[C@H]1C	.	.	.	13.0	.	.
O=[N+]([O-])c1ccc(Sc2cc[n+]([O-])c3ccccc23)c([N+](=O)[O-])c1	-9.9	-13.4	90.4*	22.4	-39.7	6.7
Cc1cc(C(=O)Nc2ccc3c(c2)C(=O)N(C)[C@H]2CC[C@H](CC(=O)O)O[C@@H]2CO3)no1	.	.	.	34.1	.	.
N#Cc1c(C#N)c(SSc2c(C#N)c(C#N)c(N)n2-c2ccccc2)n(-c2ccccc2)c1N	88.6*	-1.1	92.5*	-23.7	7.2	105.5*
CCn1c(/C=C/N(C)c2ccccc2)[n+](CC)c2ccc(Cl)cc21	72.7	18.7	65.5*	.	-4.2	13.9
CCOCCCNC(=O)c1ccc2c(c1)N=C(CC)c1cc(Br)ccc1S2	-16.5	16.1	38.9	91.4*	24.6	31.1
CCCC#Cc1ccc([C@H]2[C@@H](CO)N3CCCCN(CC4CC4)C[C@H]23)cc1	.	.	.	14.6	.	.
CS(=O)(=O)c1ccc(C(=O)OCC(=O)N2CCN(CCC3CCCCC3)CC2)cc1[N+](=O)[O-]	95.9*	.	.	105.1*	80.2*	97.0*
COc1ccc(NC(=O)N[C@H]2CC[C@H](CC(=O)NC3CCCCC3)O[C@H]2CO)cc1	.	.	.	-15.0	.	.
O=C(Cc1ccccc1)N1CC[C@@H]2[C@@H](CO)Nc3ccc(-c4ccc(F)cc4)cc3[C@@H]21	.	.	.	9.0	.	.
COc1cccc(C2Nc3ccc4ccccc4c3C3=C2C(=O)CCC3)c1O (centres undefined)	15.8	15.0	64.4*	-8.9	11.8	15.3
O=C(CN1CCN(Cc2ccccc2)CC1)Nc1ccc([N+](=O)[O-])cc1C(=O)Nc1ccccc1F	30.4	5.1	0.2	23.9	26.6	62.5*
C[C@H](CO)N1C[C@H](C)[C@@H](CN(C)S(=O)(=O)c2ccc(Cl)cc2)Oc2ccc(NS(=O)(=O)c3ccccc3)cc2C1=O	.	.	.	1.1	.	.
O=C(Oc1c(CN2CCOCC2)cc(Cl)c2cccnc12)c1ccccc1Br	.	19.8	70.4*	25.0	24.2	33.5
C[C@H](CO)N1C[C@H](C)[C@@H](CN(C)CC2CCOCC2)Oc2ncc(-c3cccc(F)c3)cc2C1=O	.	.	.	-18.6	.	.
C#CCOCCOCCOCCNc1nc(N2CCN(C(=O)CCCCCCCCCCNC(=O)[C@H](CO)n3cc(CCCSC)nn3)CC2)nc(N2CCN(C(=O)CCCCCCCCCCNC(=O)[C@H](CCCN=C(N)N)n3cc(C[C@@H](C)CC)nn3)CC2)n1	10.3	0.0	88.6*	.	22.3	0.5
SMILES	Shn3 3UTR inh	LMP1 NFkB inh	MITF TRPM1 inh	PAX8 inh HTS	HIF-2a block	Peg3 prom inh
COc1cccc2c1C(=O)c1c(O)c3c(c(O)c1C2=O)C[C@@](O)(C(=O)CO)C[C@@H]3OC1CC(N)C(O)C(C)O1 (some centres undefined)	87.2*	61.9*	59.9	81.4*	-2.3	95.8*
C[C@@H]1CN([C@H](C)CO)C(=O)c2cc(NC(=O)C3CCCCC3)ccc2O[C@@H](C)CCCCO[C@H]1CN(C)S(=O)(=O)c1cn(C)cn1	.	.	.	-0.3	.	.
CCOc1cccc(C(=O)Nc2cccc(-c3nnc(-c4ccccc4)o3)c2)c1	14.0	6.9	-25.7	.	-73.8	75.8*
CCC(=O)Nc1ccc2c(c1)OC[C@H](C)N(CC1CCCCC1)C[C@H](C)[C@H](OC)CN(C)C2=O	.	.	.	-9.3	.	.
C[C@@H]1CCCCO[C@@H](CN(C)Cc2ccc(Cl)c(Cl)c2)[C@H](C)CN([C@@H](C)CO)C(=O)c2cc(NC(=O)Nc3ccc(F)cc3)ccc2O1	.	.	.	67.3*	.	.
CCOc1ccccc1CNC(=O)Cn1nc(C)c2c(C)n(-c3ccc(C)cc3)nc2c1=O	27.9	22.6	48.7	.	8.3	22.5
O=C(ONC1=NCCCCC1)c1ccc(Cl)cc1	-23.3	-25.7	-9.1	.	30.4	101.3*
NCC(c1ccc(Cl)cc1Cl)c1c[nH]c2ccccc12 (centres undefined)	-0.6	1.2	16.9	2.1	6.9	96.3*
CCCCCN=Cc1c(C)[nH]n(-c2nc3ccccc3s2)c1=O	-5.1	51.4*	19.7	36.1	10.3	39.4
CO[C@@H]1CN(C)C(=O)c2cc(NC(=O)Nc3cc(F)ccc3F)ccc2OC[C@@H](C)N(C(=O)c2ccccn2)C[C@H]1C	.	.	.	-0.8	.	.
CCc1ccc(NC(=O)c2ccc3c(=O)n4c(nc3c2)CCCCC4)cc1	-0.3	7.6	-22.6	0.9	-154.4	-79.3
Cc1nc(Nc2ccncc2)c2oc3ccccc3c2n1	8.2	-9.7	-4.7	.	16.6	32.1
C[C@@H]1CN([C@H](C)CO)C(=O)c2cc(NS(=O)(=O)c3ccccc3)ccc2O[C@@H](C)CCCCO[C@H]1CN(C)Cc1ccc(Cl)c(Cl)c1	.	.	.	93.8*	.	.
NC(=O)[C@H]1CC2(CC(c3cccc(NC(=O)COc4ccc(Cl)cc4)c3)=NO2)CN1C(=O)C(c1ccccc1)c1ccccc1 (some centres undefined)	-1.5	11.1	44.7	88.8*	-54.1	39.5
C[C@H]1CCCCO[C@@H](CN(C)C(=O)c2ccccc2)[C@@H](C)CN([C@@H](C)CO)C(=O)c2cc(NC(=O)Nc3ccc(C(F)(F)F)cc3)ccc2O1	.	.	.	89.3*	.	.
CN(C)CC(=O)Nc1ccc2c(c1)[C@H]1C[C@@H](CC(=O)NCc3ccc4c(c3)OCO4)O[C@H](CO)[C@H]1O2	.	.	.	6.2	.	.
